# Screening data: PubChem BioAssay, National Center for Advancing Translational Sciences (NCATS)
# This is a sample that favours compounds with a hit; in the whole collection about 7.9% have one here.
# FMDV antiviral = antivirals against foot and mouth disease virus; Potency, µM (highest dose often 57.9 µM), for the others: at the top dose activity change, negative = inhibition, most hits filed as inhibitors; 410,000 compounds, 1.2% hits; FMDV antiviral cell-based qHTS; calls by dose curve; tested in HEK293T cells; note: read-out not given here; potency is the fitted concentration of half-maximal effect; nearly all actives have a fitted effect of over 45% in size
# HCMV antiviral = blocks human cytomegalovirus replication | HFF cells, HCMV-luciferase reporter, 72 h; active compounds read low | activity change, negative = inhibition, % at 57.5 µM | 410,000 compounds, 4.5% hits | AID 1259415; in the data active = activity change below about -60%; inconclusive = no clear call, values can overlap the other calls; inactive = above about -39%
#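 Two-dose cell screen: HFF monolayers treated with compounds and infected with luciferase-expressing HCMV at 1 PFU/cell, 72 h at 37C, then lysed for luciferase measurement.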
# HCV inh = blocks hepatitis C virus | Huh7.5.1 HCVcc-Cre infection, luciferase reporter, 44 h | Potency, µM (series often up to 41.8 µM), without a hit: at the highest dose activity change, negative = inhibition, most hits filed as inhibitors | 340,000 compounds, 3.4% hits | AID 651820; active = well fitted inhibition curve with a large enough effect; inconclusive = small, poorly fitted or top-dose-only effect, or another doubt; inactive = no such curve, though single readings can be large or run the other way; note: potency is the fitted concentration of half-maximal effect
#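 Infectious HCVcc-Cre (~0.5 moi) was added to cells just after compound, with cells seeded 4 h earlier at 1,000 per well. Luciferase activity after 44 h culture reported infection; substrate was incubated 15 min at room temperature before reading.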
# MARV entry inh = Marburg virus entry inhibition. Marburg virus pseudotyped entry inhibition, cell reporter. Potency, µM (titrated, usually from 37.8 µM), without a hit: top-dose activity change, negative = inhibition, hits mostly inhibitors. 300,000 compounds, 1.8% hits. AID 540276; calls by dose curve; tested in HEK293 cells; note: potency is the fitted concentration of half-maximal effect
# Lassa entry inh = blocks Lassa virus binding to or entry into cells; Lassa virus pseudotype entry inhibition, cell reporter; Potency, µM (highest dose often 37.9 µM), for the others: at the highest dose activity change, negative = inhibition, hits mostly inhibitors; 300,000 compounds, 1.2% hits; calls by dose curve; tested in HEK293 cells; note: potency is the fitted concentration of half-maximal effect; nearly all actives have a fitted effect of over 50% in size
# Active calls of the source: *; u = inconclusive; x = no result shown; [ ] = dose if it differs, or a comment. % is set by controls: 0 for no effect and ±100 for the full control effect.
SMILES,FMDV antiviral,HCMV antiviral,HCV inh,MARV entry inh,Lassa entry inh
COC(=O)Cn1c(=O)c2c(nc3n2CCCN3Cc2ccccc2)n(C)c1=O,1%,-24,-3%,8%[46.1 µM],-4%[46.1 µM]
O=C(NCCCn1ccnc1)[C@H](Cc1ccccc1)N1C(=O)c2ccccc2C1=O,x,x,x,1%,x
O=S(=O)(NCc1cccnc1)c1ccc(Br)c2ccccc12,29%,-63*,-24%,-1%[46.1 µM],4%
CCn1c(-c2ccc(N(C)C)cc2)nc2ccccc21,-27%,-96*,u,u,u
COc1cc(OC)cc(-c2cc3nc(C)c(CCC(=O)Nc4ccccc4OC)c(C)n3n2)c1,u,-62*,x,u,u
COc1ccc2nc(Nc3nc(CSc4nnnn4-c4ccccc4)cc(=O)[nH]3)nc(C)c2c1,15%,-10,u,1%,0%
CCOc1ccccc1N(CC(=O)N1CCC(C(N)=O)CC1)S(=O)(=O)c1ccc(SC)cc1,28%,-70*,3%,15%,9%
CCn1nc(C)c(CNC(=O)c2cc(COc3cncc(Cl)c3)on2)c1C,1%,-64*,u,x,x
COc1cccc(CN2CC3(CN(S(C)(=O)=O)C3)c3c(n(C)c4cc(OC)ccc34)[C@H]2CO)c1,x,-33,x,x,x
Cc1ncc(CN2CCCC(C(=O)c3cccc(OC(C)C)c3)C2)s1 (stereo not drawn),u,-69*,u,x,x
CCOc1cc(C(=O)NCCc2csc3nc(-c4ccccc4F)nn23)cc(OCC)c1OCC,-16%,-1,x,x,3%[46.1 µM]
COc1ccc(OC)c(-c2cc(C(=O)Nc3c(C)nn(Cc4ccc(C)cc4)c3C)no2)c1,u,-15,x,-19%[46.1 µM],4%[46.1 µM]
CNS(=O)(=O)c1cccc(C(=O)OCC(=O)c2cc(C)n(CC3CCCO3)c2C)c1 (stereo not drawn),12%,11,u,u,13µM*
O=C(Nc1ncccn1)c1ccc([N+](=O)[O-])cc1[N+](=O)[O-],-13%,-16,18%,x,x
CC1CN(S(=O)(=O)c2cc(C(=O)NCc3ccncc3)ccc2Cl)CC(C)O1 (stereo not drawn),2%,-19,15%,x,x
Cc1ccc2nc(N3CCCCCC3)c(CN(CC3CCCO3)C(=O)c3cncs3)cc2c1 (stereo not drawn),-12%,x,x,x,x
O=C(CNc1cccc(S(=O)(=O)N2CCOCC2)c1)Nc1ccc(C(F)(F)F)cc1,32µM*,-11,u,u,-19%
CCCC(=O)N1CCc2cc(OC)c(OC)cc2C1c1cc2cc3c(cc2[nH]c1=O)OCO3 (stereo not drawn),x,17,-3%,u,-19%
COc1ccc(-c2ccc(S(=O)(=O)NCC3CCCO3)cc2)cc1 (stereo not drawn),20%,x,u,-17%,u
CNC(=O)[C@@H]1C[C@H](Sc2nc3ccccc3[nH]2)CN1Cc1ccccc1C(F)(F)F,-9%,x,x,x,x
CCCCc1ccc(/C(C)=N/Nc2cc(N3CCOCC3)nc(C)n2)cc1,-20%,-25,u,x,x
CCc1ccc(C(=O)c2cn(Cc3ccccc3)c3cc(OC)c(OC)cc3c2=O)cc1,-27%,-65*,x,u,-7%[46.1 µM]
COc1ccc(N2CCN(C(=O)c3ccc(CNS(=O)(=O)c4ccc(C)cc4)cc3)CC2)cc1,-28%,u,13µM*,u,u
CC1CCc2sc(C(=O)NCc3ccc(F)cc3)cc2C1 (stereo not drawn),38%,-4,11%,-6%,5%
Cc1ccc(S(=O)(=O)c2cccc(S(=O)(=O)N3CCOCC3)c2)cc1S(=O)(=O)N1CCOCC1,-11%,-4,8%,1%,7%
SMILES,FMDV antiviral,HCMV antiviral,HCV inh,MARV entry inh,Lassa entry inh
CCOC(=O)c1cccc(NC(=O)CCc2c(C)nn(-c3ccc(N4CCOCC4)nn3)c2C)c1,3%,27,x,x,9%[46.1 µM]
Cc1noc(C)c1C(=O)N1CCC2(CCCN(c3ccncc3)C2)CC1,7%,x,x,x,x
COc1ccc(OC)c(-c2cc(C(=O)Nc3c(C)nn(Cc4ccccc4C)c3C)no2)c1,u,-23,3.2µM*,u,u
COc1ccccc1C1=NN(C(=O)c2ccccc2)C(c2ccc(Br)cc2)C1 (stereo not drawn),-12%,x,-10%,x,x
Cc1ccc(S(=O)(=O)NCCC2=CCCCC2)cc1C(N)=O,11%,-75*,u,x,x
CCC(CC)C(=O)Nc1cc(-c2nc3cccnc3s2)ccc1C,0%,27,x,x,21%[46.1 µM]
CC[C@@]1(O)C(=O)OCc2c1cc1n(c2=O)Cc2cc3c(N)cccc3nc2-1,u,-99*,27%,x,x
CSc1ccccc1OCc1cc(C(=O)NCc2cccc(C)n2)no1,13%,69,u,x,x
Cc1cc(C(=O)C(C)OC(=O)c2ccc(NC(=O)CC#N)cc2)c(C)n1-c1ccccc1 (stereo not drawn),16µM*,-63*,u,u,u
COc1cc(C2c3c(-c4cc(C)ccc4O)n[nH]c3C(=O)N2Cc2cccnc2)cc(OC)c1OC (stereo not drawn),0%,-10,x,1%[46.1 µM],u
COc1ccc(C(=O)NNC(=O)CSc2nc(C(C)C)nc3ccccc23)cc1,-14%,-65*,-12%,u,-12%[46.1 µM]
Cc1cc(C(=O)CN2C(=O)c3ccccc3S2(=O)=O)c(C)n1CC1CCCO1 (stereo not drawn),0.28µM*,-100*,-13%,0.58µM*,0.46µM*
COc1c2ccccc2nn1-c1ccc(I)cc1,x,66,x,x,x
Cc1ccc(Sc2ccc(C(=O)N3CCOCC3)cc2[N+](=O)[O-])cc1,-22%,-75*,-14%,x,x
CCNc1nc(SCCOc2ccc(C)cc2)nc(N(C)C)n1,1%,-28,11µM*,u,-20%
Oc1ccc2ccccc2c1CN1CCN(c2ccccc2)CC1,-13%,34,10%,-23%,-7%
COC(=O)c1cccc(-n2nnnc2SCC(=O)Nc2cc(C)on2)c1,-2%,-91*,8%,11%,8%
CN[C@H]1C[C@H]2c3[nH]c4ccc(-c5cccc(C)c5)cc4c3CCN2C[C@H]1[C@H](C)O,0%,-7,x,x,x
CC(C)N(Cc1ccccc1)C(=O)COC(=O)/C=C/c1cnc2ccccc2n1,u,-25,2%,-18%[46.1 µM],10%
CC(C)c1ccc(NC(=O)C2CCC(CNC(=O)[C@@H]3Cc4ccccc4CN3)CC2)cc1 (stereo partly drawn),-3%,0,14µM*,u,5%[46.1 µM]
O=C(Nc1cccc(S(=O)(=O)C(F)F)c1)c1ccc(S(=O)(=O)N2CCCC2)cc1,-11%,u,5µM*,u,5µM*
CCc1ccc(NC(=O)CSc2nc3cc(C(=O)OC)ccc3c(=O)n2Cc2ccco2)cc1,10%,14,13%,0%,0%
Brc1ccc2ncnc(Nc3cccc4ccccc34)c2c1,x,-66*,u,u,u
FC(F)(F)c1nc(N2CCCC2)ncc1-c1nnnn1-c1ccc(Cl)cc1,u,-65*,10µM*,u,u
CC(C)C1C(c2ccccc2)N(C)C(c2ccccc2)CC1(O)c1ccccc1 (stereo not drawn),-30%,u,13%,15µM*,u
c1ccc(-c2ccccc2OCCCCN2CCCCCC2)cc1,-14%,-77*,u,x,x
